NTR1 ag = NTR1 (human) agonism; P30989; NTR1-U2OS beta-arrestin-GFP spot imaging, agonist mode; activation, % at 20 µM; 330,000 tested, 0.17% active;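 active = activation at or above 40% of the spot to cytoplasm intensity ratio, with at least 20 cells analyzed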;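 also: 0% = DMSO without peptide and 100% = 100 nM NTR1 peptide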
Target sequence (P30989 whole entry, looked up): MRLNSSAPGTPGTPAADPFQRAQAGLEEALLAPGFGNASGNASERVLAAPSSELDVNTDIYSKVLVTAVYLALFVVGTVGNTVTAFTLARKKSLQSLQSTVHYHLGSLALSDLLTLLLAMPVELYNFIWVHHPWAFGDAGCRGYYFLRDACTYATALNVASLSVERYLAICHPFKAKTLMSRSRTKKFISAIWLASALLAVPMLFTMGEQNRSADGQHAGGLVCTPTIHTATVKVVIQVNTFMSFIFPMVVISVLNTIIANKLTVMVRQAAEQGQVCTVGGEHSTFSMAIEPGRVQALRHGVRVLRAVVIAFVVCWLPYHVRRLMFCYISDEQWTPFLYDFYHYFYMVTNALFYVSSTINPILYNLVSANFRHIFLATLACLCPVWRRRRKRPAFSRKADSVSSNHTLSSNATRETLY
ALR H2O2 inh = human ALR oxidase inhibition via reduced H2O2 | P55789 | purified ALR, DTT oxidation, H2O2 HRP-luminol luminescence | inhibition, % (no concentration beside the values) | 290,000 tested, 3.8% active | AID 485317;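 active = mean replicate inhibition above about 79%, with every replicate also reaching it, limit read from the data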
H9c2 protect = modulators protecting cardiomyocytes from myocardial damage; H9c2 cardiomyocytes, H2O2 injury protection, ATPLite, 2 h; protection from H2O2 cell death, % at 20 µM; 360,000 tested, 0.63% active; AID 588492;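 active = compounds giving at least 50% protection of heart cells from peroxide-induced death in the single-dose screen, raw or plate-pattern-corrected value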;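 also: 0% = DMSO wells with peroxide and 100% = DMSO wells without peroxide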
SUMO HTRF inh = blocks human SUMOylation mediated by UBC9 | inhibition, % at 35 µM | 290,000 tested, 0.36% active | HTRF SUMOylation assay, SAE1/SAE2 + UBC9, in vitro | AID 2006; in the data active = inhibition above about 50%, passing the limit was not always enough
Target sequence (P63279 whole entry, looked up): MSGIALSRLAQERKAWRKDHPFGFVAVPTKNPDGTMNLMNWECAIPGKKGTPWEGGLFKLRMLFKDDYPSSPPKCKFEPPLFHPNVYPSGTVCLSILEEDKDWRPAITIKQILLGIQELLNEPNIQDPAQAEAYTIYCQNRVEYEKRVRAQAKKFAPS
The depositor's hits bear a star; ? = inconclusive; / = no result given. Rows were chosen to be rich in hits. Some 3.9% of all compounds tested hit in one or more screens of this group.

SMILES	NTR1 ag	ALR H2O2 inh	H9c2 protect	SUMO HTRF inh
COc1ccc(CSc2nc(C)cc(=O)[nH]2)cc1Br	2	98*	-2	-17
Cc1ccc(C(=O)N/C(=C\c2cn(-c3ccccc3)nc2-c2ccccc2)C(=O)N2CCOCC2)cc1	2	-14	12	21
CCn1c(C)nc2cc(C(=O)NNC(=S)Nc3ccccc3OC)ccc21	1	56	/	12
COc1ccc(NC2CCCN(C(=O)COc3ccc(C(C)=O)cc3)C2)cc1 (stereo not given)	/	/	6	/
O=C(O)CCc1nnc(SCC(=O)Nc2cccc(C(F)(F)F)c2)[nH]c1=O	-1	99*	4	11
Cc1cc(C)cc(NC(=O)c2cc(S(=O)(=O)N3CCCC3)cn2C)c1	-1	-1	-9	4
O=C(c1cccs1)N1CCN=C1SCc1ccccc1F	0	-13	-4	2
O=c1c(O)c(-c2ccccc2)oc2ccccc12	/	/	17	/
COc1ccc(C(C(=O)NCC2CCCO2)N(Cc2cccs2)C(=O)c2snc(C(N)=O)c2N)cc1OC (stereo not given)	11	/	30	6
CC(=O)C1=C(O)C(=O)N(c2ccc(O)cc2)C1c1cccc([N+](=O)[O-])c1 (stereo not given)	2	83*	3	7
COc1ccc(-c2nc(CSCC(=O)NCc3ccco3)c(C)o2)cc1	-1	99*	-5	28
CSc1nc(N(CCO)CCO)c2sc3nc(-c4ccco4)c4c(c3c2n1)CCC4	/	/	9	62*
COc1ccc(S(=O)(=O)Cc2ccc(C(=O)N3CCCC3)o2)cc1	-1	94*	-1	6
CCN1C(=O)c2ccc(C(=O)Nc3c(C)cc(C)cc3C)cc2C1=O	1	1	4	0
COC(=O)C1=C(C)N(Cc2ccc(OC)cc2)C(=O)C1	1	37	4	6
Cc1ccc2c(c1)N(Cc1ccccn1)C(=O)C(C)O2 (stereo not given)	0	-1	5	20
COc1ccc(NS(=O)(=O)c2ccc3ccccc3c2)c2ncccc12	1	-10	59*	-95
COc1cc(/C=C/C(=O)OCC(=O)N2CC3(C)CC2CC(C)(C)C3)ccc1O (stereo not given)	2	99*	5	-7
O=C1CCc2cc(S(=O)(=O)N3CCN(c4ccccc4)CC3)cc3c2N1CCC3	0	0	-5	/
O=C(NCCN1C(=O)S/C(=C/c2ccccc2)C1=O)C1CCCN1C(=O)c1cccs1 (stereo not given)	-1	-9	-2	-4
CC(C)CC(=O)Nc1sc2c(c1C(=O)O)CCCCC2	0	8	12	6
C=C(C)CNC(=S)N/N=C/c1ccc(N2CCOCC2)cc1	0	?	0	2
O=c1[nH]c2cc(F)ccc2c2ccc(F)cc12	/	/	62*	/
Cc1ccc(S(=O)(=O)N2CCC(C(=O)NCCCN3CCOCC3)CC2)cc1C	-1	2	5	/
COc1ccc(C(O)(c2ccccc2)C(C(=O)O)c2ccccc2)cc1 (stereo not given)	/	/	-4	/
SMILES	NTR1 ag	ALR H2O2 inh	H9c2 protect	SUMO HTRF inh
Cc1cc(=O)[nH]c(SCc2csc(-c3ccccc3)n2)n1	1	-4	7	2
COc1ccc2c(c1)n([O-])c1c([n+]2=O)CCC1	1	-19	/	13
C[n+]1ccccc1/C=C/c1c(F)cccc1F	/	-70	10	15
CS(=O)(=O)Nc1cccc2cccnc12	1	-5	13	-76
OC(CNCCc1ccc(C(F)(F)F)cc1)COC(c1ccccc1)c1ccccc1 (stereo not given)	66*	-6	-24	-35
CCC(=O)NC(C)c1cc(Cl)c2cccnc2c1O (stereo not given)	9	-4	34	/
CCOc1ccc(NC2c3ccccc3C(=O)N2Cc2ccco2)cc1 (stereo not given)	1	98*	-14	-14
CCCCN(C)S(=O)(=O)c1ccc(C(=O)Nc2nnc(-c3ccco3)o2)cc1	0	84*	20	0
COc1ccc(N2CCc3c(C)nc4c(OC)cccc4c32)cc1	10	/	-26	0
C=CCOC(=O)c1cn(CC)c2nc(C)ccc2c1=O	0	-12	0	16
CCCOc1cccc(C2C(C(=O)c3cc4ccccc4o3)=C(O)C(=O)N2c2cc(C)on2)c1 (stereo not given)	1	11	2	3
c1ccc(CN2CCN(c3nc4ccccc4n4cnnc34)CC2)cc1	7	-14	5	12
CCCCNC(=O)c1onc(CSc2ccncc2)c1C(=O)NCCCC	4	0	-5	2
NC(=O)C(c1ccccc1)c1ncc(C(F)(F)F)cc1Cl (stereo not given)	1	-1	2	24
COc1ccccc1NC(=O)COc1ccc(/C=N/NC(=O)c2cccnc2)cc1	5	-2	51*	0
COc1cnc(SCc2ccc(Cl)cc2)nc1Cl	10	98*	-4	-6
CCCCn1c(N)c(N(C(=O)CSc2nnc(C)n2-c2ccccc2)C2CCCC2)c(=O)[nH]c1=O	-3	-5	-1	/
COc1ccccc1/C=C/C(=O)NCC(=O)N/N=C/c1ccccc1	-1	-6	-7	-2
CCn1c(SCC(=O)Nc2ccc(N(C)C)cc2)nnc1-c1cccc(C)c1	1	99*	3	13
O=C(CN(CC1CCCO1)S(=O)(=O)c1ccc(S(=O)(=O)NC2CC2)cc1)Nc1ccccc1 (stereo not given)	0	-13	15	-22
Nc1nc(CN2CCN(C(=O)c3ccco3)CC2)nc(Nc2cccc(Cl)c2)n1	0	95*	2	16
COc1cc(CNc2cc(C)ccc2C)cc(OC)c1OC	5	99*	-4	4
CCCCCCSc1ccc([C@H]2N[C@@](Cc3ccccc3)(C(=O)OC)[C@H]3C(=O)N(C)C(=O)[C@@H]23)cc1	8	1	77*	/
Cc1cc(C)n(CCC(=O)N2CCCC(Nc3ccc(F)cc3)C2)n1 (stereo not given)	-1	98*	-5	10
Nc1nc(-c2ccc3c(c2)CCCC3)cs1	-1	99*	-11	-2
SMILES	NTR1 ag	ALR H2O2 inh	H9c2 protect	SUMO HTRF inh
O=C(Nc1ccc(N2CCOCC2)cc1)c1ccc2nc(-c3ccco3)c(-c3ccco3)nc2c1	10	/	0	1
COc1ccc(Cn2nnnc2C(c2ccc3ncccc3c2)N2CCN(C3CCCCC3)CC2)cc1 (stereo not given)	1	-10	-9	4
O=C(/C=C/c1cccs1)Nc1sc2c(c1C(=O)O)CCCC2	1	88*	-4	30
Cc1onc(-c2ccccc2)c1C(=O)N1CCN(S(=O)(=O)c2ccc3c(c2)OCCO3)CC1	-1	/	-2	5
CC(C)(C)C1CCc2c(sc(NC(=O)C3CC=CCC3C(=O)O)c2C#N)C1 (stereo not given)	7	97*	4	13
CCOC(=O)c1c(C)nc(C)c(C(=O)OCC)c1-c1cccnc1	-2	-18	4	10
COc1ccc(NC(=S)N(CCCN2CCCC2)Cc2cccs2)cc1	6	-26	6	12
